Compound activity (PubChem BioAssay)
This is a sample that favours compounds with a hit; in the whole collection about 6.7% have one here.
BoNT F protease – BoNT/F light chain protease inhibitors, primary screen, biochemical, flow cytometry, MLPCN library; Botulinum neurotoxin type F light chain protease (Clostridium botulinum); Multiplex microsphere protease cleavage assay; inhibition, % at 10 µM; 0.22% of 360,000 active; AID 588497, 2011; in the data active means inhibition above about 35%, passing the limit was not always enough; inconclusive means no clear call, values can overlap the other calls; further: plate controls were buffer without enzyme for full effect and enzyme alone for no effect
Anthrax LF prot – Bacillus anthracis LF protease inhibitors, primary screen, biochemical, multiplex microsphere, MLPCN library; Lethal factor (Bacillus anthracis), P15917; multiplex microsphere protease cleavage assay; inhibition, % at 10 µM; 0.12% of 360,000 active; AID 588501, 2011; further: plate controls were buffer without enzyme for full effect and enzyme alone for no effect
Target sequence (P15917 whole entry, looked up): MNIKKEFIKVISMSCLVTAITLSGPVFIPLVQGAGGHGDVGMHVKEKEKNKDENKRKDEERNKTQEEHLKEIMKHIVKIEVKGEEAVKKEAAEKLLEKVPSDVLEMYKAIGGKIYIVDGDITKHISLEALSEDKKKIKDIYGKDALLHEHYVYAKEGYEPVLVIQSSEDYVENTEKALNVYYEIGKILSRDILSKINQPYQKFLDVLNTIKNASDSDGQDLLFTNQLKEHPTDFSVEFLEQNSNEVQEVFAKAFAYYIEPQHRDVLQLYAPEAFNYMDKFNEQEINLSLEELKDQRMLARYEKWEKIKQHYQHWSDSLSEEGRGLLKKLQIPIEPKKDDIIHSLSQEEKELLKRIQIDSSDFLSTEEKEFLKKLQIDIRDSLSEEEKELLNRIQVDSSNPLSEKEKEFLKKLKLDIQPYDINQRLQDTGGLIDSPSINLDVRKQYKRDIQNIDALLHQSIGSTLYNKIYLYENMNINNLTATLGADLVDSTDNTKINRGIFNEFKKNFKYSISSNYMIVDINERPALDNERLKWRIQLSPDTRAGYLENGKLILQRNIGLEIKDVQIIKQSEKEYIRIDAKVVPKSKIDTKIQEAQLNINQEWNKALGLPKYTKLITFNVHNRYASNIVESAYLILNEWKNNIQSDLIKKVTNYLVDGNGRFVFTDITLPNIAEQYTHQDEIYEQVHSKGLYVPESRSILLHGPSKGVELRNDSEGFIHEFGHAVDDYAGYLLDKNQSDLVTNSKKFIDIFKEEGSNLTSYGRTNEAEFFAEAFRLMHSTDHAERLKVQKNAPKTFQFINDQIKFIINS
GDH-TPI counter – GDH-TPI coupling enzyme inhibitors, primary screen, artefact control for M. tuberculosis FBA inhibitor project, biochemical, absorbance, full deck | GDH-TPI coupled enzyme counterscreen, NADH absorbance | inhibition, % at 4.8 µM | 1.2% of 360,000 active; in the data active means inhibition above about 30%;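 further: 0% = DMSO wells and 100% = wells lacking the enzyme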
FBA Mtb inh – Mtb FBA enzyme inhibitors, primary screen, biochemical, fluorescence, strain H37Rv | AID 588726, 2011 | purified M. tuberculosis FBA, fluorescence read-out | 2.3% of 360,000 active | inhibition, % at 1 µM; in the data active means inhibition above about 27%;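 further: 0% = vehicle and 100% = reference inhibitor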
BoNT-A LC inh2 – BoNT/A light chain protease inhibitors, primary screen, biochemical, flow cytometry, MLPCN library | inhibition, % at 10 µM | Botulinum neurotoxin type A light chain protease (Clostridium botulinum A str. ATCC 3502) | multiplex microsphere protease substrate cleavage | 0.17% of 360,000 active; further: plate controls were buffer without enzyme for full effect and enzyme alone for no effect
Autofluor counter – compound fluorescence in toxin protease inhibitor counterscreen; compound autofluorescence counterscreen, microsphere flow cytometry; stronger effect = higher value; fluorescence intensity (concentration not given with the values); 3.1% of 360,000 active; AID 624483; in the data active means fluorescence intensity above about 16000; inconclusive means no clear call, values can overlap the other calls
Numbers without * were called inactive; ? = inconclusive; nt = no result given; + = active, no number. Unless noted, no stated cut-off is given here; in the data, active means inhibition above about 30%; inconclusive means no clear call, values can overlap the other calls; inactive means below that.

SMILES | BoNT F protease | Anthrax LF prot | GDH-TPI counter | FBA Mtb inh | BoNT-A LC inh2 | Autofluor counter
O=C(CS(=O)c1cccc(Cl)c1)Nc1ccccc1Cl (stereo not drawn) | -2 | -2 | 0 | 2 | ? | 22003*
CCCCc1cc(=O)oc2cc(OCC(=O)NCC3CCC(C(=O)O)CC3)ccc12 (stereo not drawn) | -11 | 1 | 11 | 21 | -1 | 4337
CCOc1ccc(Nc2oc(-c3cccs3)nc2C#N)cc1 | -14 | -5 | 18 | 13 | 0 | 7038
Cc1cc(C)n(C(=O)Cn2nc(C(F)F)cc2C)n1 | 4 | -2 | 1 | 11 | 3 | 21933*
O=C(c1cccc(F)c1)N1CCN(S(=O)(=O)c2ccc(C(F)(F)F)cc2)CC1 | 2 | 0 | -4 | -4 | ? | 22916*
Fc1ccc2c(c1)C1C=CCC1C(c1cc3c(cc1Br)OCO3)N2 (stereo not drawn) | 6 | -9 | 13 | 0 | ? | 19890*
Cc1ccc(/C=N/NC(=O)C(=O)N/N=C/c2ccc(C)o2)o1 | -3 | -3 | 7 | 0 | 0 | 3133
O=C(O)CCC(=O)NCc1cn(-c2ccccc2)nc1-c1cccc(Br)c1 | -1 | -2 | -9 | 3 | -1 | 10264
CC[C@]12c3[nH]c4ccc(Cl)cc4c3CCN1C(=O)[C@@H](CC(=O)NCCC1=CCCCC1)C[C@@H]2C(=O)N1CCN(C(=O)C2CC2)CC1 | -13 | 4 | 5 | -1 | 0 | 3891
CCCCCSc1cc(OC)c(CCNC)cc1OC | -7 | 2 | -12 | 4 | 1 | 4329
CNC(=S)NNC(=O)Cc1ccc(O)cc1 | 9 | 8 | 8 | 3 | 2 | 1724
CC(C)C1S/C(=N/N=C/c2ccco2)NC1=O (stereo not drawn) | -7 | 3 | 57* | -4 | -1 | 8344
C(=Nc1cccc2c(N=Cc3ccco3)cccc12)c1ccco1 | -12 | -7 | 4 | 62* | -2 | 4249
C=CCn1c(O)c(C(CC)=Nc2ccc(N(CC)CC)cc2)c(=O)[nH]c1=O | 1 | -3 | -1 | -1 | 1 | 21974*
Cc1cc(C)nc(NS(=O)(=O)c2ccc(N/C=C3\CCCC3=O)cc2)n1 | -20 | -1 | 37* | 0 | 0 | 5013
Oc1ccccc1C=NN1CCCCCC1 | -4 | -9 | 11 | 0 | -1 | 3752
CCN(CC)c1ccc(NC(=O)CCCCC(=O)Nc2ccc(N(CC)CC)cc2)cc1 | -24 | -16 | 6 | -1 | 0 | 5092
CC(=O)NC1C(O)OC(CO)C(O)C1O (stereo not drawn) | -6 | -7 | -9 | 4 | -1 | 6456
COc1ccc(-n2nc3c(c2NC(C)=O)CS(=O)(=O)C3)cc1 | 3 | 12 | 4 | 1 | 0 | 2873
O=C(N/N=C\c1ccc(Cl)s1)c1cccs1 | -2 | 0 | 33* | -2 | -1 | 2965
Cc1oc2c(CN3CCCC(C)C3)c(O)ccc2c(=O)c1-c1ccccc1 (stereo not drawn) | 6 | 6 | 28 | 136* | 3 | 3716
CCOC(=O)C1=CN(Cc2cccc(F)c2)S(=O)(=O)NC1c1ccccc1 (stereo not drawn) | -4 | 0 | 1 | 0 | 0 | 3747
COc1ccc(C)cc1NC(=O)c1cc2ccccc2o1 | -4 | -6 | 23 | -2 | ? | 23609*
O=C(NCc1cccnc1)c1cc2ccccc2oc1=O | 1 | -1 | 7 | 13 | 1 | 22899*
Cc1ccc(NC(=O)COc2ccc(S(=O)(=O)N3CCOCC3)cc2)cc1 | 3 | -2 | -4 | 3 | 1 | 22684*
SMILES | BoNT F protease | Anthrax LF prot | GDH-TPI counter | FBA Mtb inh | BoNT-A LC inh2 | Autofluor counter
O=C(CN1CCN(S(=O)(=O)c2ccc(F)cc2)CC1)N1CCOCC1 | 1 | -3 | 1 | -2 | 5 | 4372
COc1ccc(/C=N/NC(=O)c2nc(-c3ccccc3)n(-c3ccccc3)n2)cc1OC | 6 | 2 | 37* | 2 | 2 | 10401
COc1ccc(Oc2ccc(N/C=C/C(=O)C(C)(C)C)cc2)cc1 | -2 | -3 | 1 | 1 | 0 | 2178
O=c1c2nccnc2[nH]c(=S)n1Cc1ccccc1 | -5 | -2 | 2 | -8 | 0 | 4663
Cc1ccccc1NC(=O)C1CCN(c2cnccn2)CC1 | -5 | -3 | 3 | 3 | -2 | 21599*
N#C/C(=C\c1ccc(N2CCOCC2)o1)c1ccccc1 | -1 | -2 | 2 | -4 | 0 | 8833
O=c1sc2ccccc2n1CCCOc1ccccc1 | -4 | 1 | 0 | -1 | -1 | 3155
O=C(CCN1C(=O)c2ccccc2C1=O)Nc1ccc(S(=O)(=O)N2CCOCC2)cc1 | -6 | -2 | 1 | -2 | -6 | 22292*
COC(=O)c1ccc(NC(=O)CSc2nnc(-c3ccncc3)n2N)cc1 | 4 | -1 | 2 | -1 | ? | 20637*
O=C(Nc1cccc(-c2cn3cccnc3n2)c1)c1ccco1 | -2 | -4 | 24 | + | -1 | 10527
O=C(Nc1ccc(F)cc1)Nc1ccc(Cl)cn1 | 5 | -2 | 8 | 0 | 3 | 18496*
CC(C)CN(C(=O)COC(=O)c1ccc2ccccc2n1)C1CCS(=O)(=O)C1 (stereo not drawn) | -3 | -8 | -4 | -1 | 0 | 4073
O=C(COc1ccc(Br)cc1)Nc1ccncc1 | 1 | -6 | 8 | 4 | 0 | 2357
C/C(N)=C(/C#N)C(=O)CSc1nnnn1-c1ccc(C)cc1C | 13 | -16 | -2 | -2 | 8 | 19626*
Cc1cccc(NC(=O)c2cccnc2)c1C | 7 | -26 | 3 | -3 | 1 | 4161
Cc1ccc(OCC(=O)N(C)CCc2ccccn2)cc1 | 1 | -2 | 1 | 3 | ? | 24016*
Cc1c(CC(=O)O)c(=O)oc2cc(OCc3ccc(Cl)cc3)ccc12 | -16 | 5 | 18 | 126* | 1 | 2948
CSc1ccccc1NC(=O)C1CC(c2c(F)cccc2Cl)=NO1 (stereo not drawn) | ? | 8 | 5 | -1 | -4 | 4146
CCOc1ccc(C(C)=O)cc1COc1ccc(-c2nnco2)cc1 | -8 | 1 | 7 | 4 | -1 | 5010
COc1cc(OC)c(OC)cc1/C=N/NC(=O)CCc1c(C)n[nH]c1C | ? | 0 | 56* | 22 | 1 | 3752
CC1CCCN(C(=O)Cn2c(-c3nonc3N)nc3ccccc32)C1 (stereo not drawn) | 14 | 2 | 3 | -3 | 8 | 18146*
